Reference: the supplement of paper PMC3334620
The full ranking holds about 33,000 sequences; the median of “E-score (-0.5 to 0.5)” is about -0.053, and the highest 2% start at about 0.37. Only a selection was taken, and the highest values are over-represented in it overall.

Biological target: Hap1 (UniProt P0CE41)
Assay: PBM E-score (8-mer binding enrichment) (E-score (-0.5 to 0.5)); higher = stronger / more preferred TF binding
Settings: protein concentration: 200 nM; construct: GST-DNA-binding domain
In short: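 Full-length yeast transcription factors or their DNA-binding domains, GST-tagged and expressed with PURExpress, were applied at about 100-200 nM to universal all-10-mer Agilent arrays. These arrays had been made double-stranded by primer extension on fresh or once-stripped slides. Detection used fluorescent anti-GST, normalisation used masliner, and E-scores for ungapped eight-base words pooled with reverse complements came from the Universal PBM Analysis Suite.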

UniProt P0CE41, sequence (P0CE41 whole entry): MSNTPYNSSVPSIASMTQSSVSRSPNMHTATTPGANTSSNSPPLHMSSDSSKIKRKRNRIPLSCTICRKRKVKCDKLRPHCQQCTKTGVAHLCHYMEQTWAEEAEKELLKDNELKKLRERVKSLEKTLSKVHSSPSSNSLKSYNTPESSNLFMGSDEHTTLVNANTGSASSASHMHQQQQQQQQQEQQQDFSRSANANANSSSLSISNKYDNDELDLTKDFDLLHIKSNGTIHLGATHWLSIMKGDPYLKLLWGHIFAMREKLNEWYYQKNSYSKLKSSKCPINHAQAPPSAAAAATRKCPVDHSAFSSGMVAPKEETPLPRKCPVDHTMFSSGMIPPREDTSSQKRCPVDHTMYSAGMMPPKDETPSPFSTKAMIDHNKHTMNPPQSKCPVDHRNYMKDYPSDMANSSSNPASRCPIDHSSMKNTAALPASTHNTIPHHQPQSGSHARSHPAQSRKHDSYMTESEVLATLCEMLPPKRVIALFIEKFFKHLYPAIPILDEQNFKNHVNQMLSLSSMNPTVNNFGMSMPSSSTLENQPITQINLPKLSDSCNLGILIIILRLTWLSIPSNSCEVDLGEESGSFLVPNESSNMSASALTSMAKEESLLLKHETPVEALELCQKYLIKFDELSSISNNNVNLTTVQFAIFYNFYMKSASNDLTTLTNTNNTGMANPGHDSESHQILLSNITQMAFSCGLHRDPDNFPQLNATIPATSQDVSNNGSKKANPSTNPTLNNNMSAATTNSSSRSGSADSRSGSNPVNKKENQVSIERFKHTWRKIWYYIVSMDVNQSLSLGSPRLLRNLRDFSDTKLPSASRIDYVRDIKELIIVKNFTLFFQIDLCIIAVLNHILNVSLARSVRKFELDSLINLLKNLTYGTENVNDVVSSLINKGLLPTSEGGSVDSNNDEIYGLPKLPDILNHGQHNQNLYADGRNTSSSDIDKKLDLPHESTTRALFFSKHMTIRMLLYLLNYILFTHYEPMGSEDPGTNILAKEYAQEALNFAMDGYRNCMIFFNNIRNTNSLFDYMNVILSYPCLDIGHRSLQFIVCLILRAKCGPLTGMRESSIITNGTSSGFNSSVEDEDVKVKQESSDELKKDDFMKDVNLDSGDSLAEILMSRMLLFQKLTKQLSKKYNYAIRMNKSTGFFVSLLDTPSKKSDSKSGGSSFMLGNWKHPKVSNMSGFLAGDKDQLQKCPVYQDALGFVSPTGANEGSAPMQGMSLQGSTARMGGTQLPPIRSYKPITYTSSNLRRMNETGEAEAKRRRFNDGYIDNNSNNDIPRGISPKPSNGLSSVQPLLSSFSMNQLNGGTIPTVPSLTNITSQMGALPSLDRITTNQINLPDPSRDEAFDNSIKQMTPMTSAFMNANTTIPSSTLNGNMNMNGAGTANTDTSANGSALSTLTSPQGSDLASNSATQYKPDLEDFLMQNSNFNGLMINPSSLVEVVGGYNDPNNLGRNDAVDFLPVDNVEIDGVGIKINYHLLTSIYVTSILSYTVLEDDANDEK

Sequence | PBM E-score
CAACGGGC | 0.153
GAGGGCGA | 0.0665
AATCCGTA | 0.219
AATGGGCG | -0.0792
GGCCGGGA | 0.336
AGGAGTAG | -0.195
ATTTCCCA | -0.131
ACAGACCT | -0.0718
ATTCGGAC | 0.382
AACAAAGG | 0.0332
CGCCGTAG | 0.187
GCCGGCAA | 0.373
GGAGTATA | 0.206
AAACGCCC | 0.263
CCGGCCAG | 0.351
CACCGGAG | 0.341
CTAAGAGC | -0.0334
CGGCCGTC | 0.277
CGGACGTC | 0.258
TCCGAGCA | 0.402
AGCGTAGA | -0.0389
AGCTCGGA | 0.325
CCTGAGAA | -0.253
AACCCGGA | 0.371
GTCCGAAC | 0.426
AACCCCGC | 0.371

Sequence | PBM E-score
AGGCCGGC | 0.271
GTCGAATA | -0.0336
TGACCTAA | -0.158
AGGAAGTA | 0.0541
GGGATACC | 0.196
AACGGTCA | 0.246
CACGGAAA | 0.295
AACCCTCA | -0.135
ATCCGACG | 0.333
CCTCGGAC | 0.39
CGAGGGCA | -0.00305
CGCCGGCG | 0.422
ACAGTACA | -0.00621
CCACTGAG | -0.235
ATCCGTTA | 0.409
TAGAGCAA | -0.296
ATTCCCCG | 0.286
AATACCGC | 0.304
AGGAGGAA | -0.218
AGTTCCGC | 0.278
CTTGGAGA | -0.0528
CGGTATTA | 0.412
CGATATCC | 0.375
ACCGGATC | 0.296
AAAGTCCT | 0.157
AAATCCTT | 0.0613

Sequence | PBM E-score
GTTTCCAA | -0.238
AGTTATCG | 0.382
ACGGATAG | 0.11
ACCGAAAA | 0.26
CCCGATAG | 0.414
AAGTCCGG | 0.47
CGGAACTC | 0.309
CGACCAAC | -0.0313
CGTCCGAA | 0.394
CTCCGCAG | 0.216
ACTTCCGC | 0.249
ACAGACGC | -0.0711
TCCGGCGA | 0.362
CCCCGGGC | 0.36
AATCGGCT | 0.314
GCCCCGTA | 0.0466
ACGGGTAT | 0.0846
AACTCCCA | -0.00143
CTTCCCGA | 0.143
AACCCGAC | 0.32
AAAGTAAG | -0.163
GCCCCGGC | 0.25
CTGCTGGA | -0.231
CCGGGCCA | 0.348
AATTGTGG | -0.245
AGATAGCC | 0.0418

Sequence | PBM E-score
CCCGAAAG | 0.298
AGTAGCCC | 0.0495
GGGACGAA | 0.0323
CTATTTTC | 0.0335
CAGCTACA | -0.156
ACCCGTAC | 0.0493
GCTTGGGA | -0.149
GACCGAAA | 0.385
AGCTCCGC | 0.306
CACCGAGC | 0.297
AGACCTGA | -0.0959
GGGTCGTA | 0.0749
AGGTCCTG | -0.0186
GAAGGCAA | -0.137
AGGACGAG | -0.282
AGCCGGCG | 0.352
ATATATCA | 0.0242
CGGGTATA | 0.435
CCGGGGGA | 0.343
GGGACCTA | 0.116
TGTCGAAA | -0.229
ACGTCCTG | -0.211
ACCGATCT | 0.274
CCCTCCGA | 0.253
AAAACCCG | 0.4
CTACCGAA | 0.0576

Sequence | PBM E-score
AAACGGAG | 0.258
GGCCCGAA | 0.384
GAGAGATA | 0.0119
AATCCAGT | 0.219
CCCGGGGC | 0.33
AAGCAGCT | -0.114
ATATCCTC | 0.0211
CCGGATTA | 0.383
CCTTATCG | 0.241
CAGGTGTA | -0.199
CCGGCCTC | 0.182
AGCTCCGG | 0.43
AATACCGT | 0.252
AAGTCCTA | 0.0348
CCATCAAA | -0.17
CTTGCACA | -0.136
ACCGACGG | 0.38
CCCCATCG | 0.172
CGGATCTA | 0.404
CGGGAGAC | 0.216
AAACTCCG | 0.456
ATTCCGAG | 0.397
CCCGGCCG | 0.405
GTTCCTGA | -0.242
GGCAAATA | 0.2
AGCTCGGG | 0.363

Sequence | PBM E-score
GGTAGTTA | 0.0824
CCCCCGAG | 0.308
AGCCCCCG | 0.185
CATCCCGA | 0.176
CCGGGCCG | 0.425
AGGCATTA | -0.08
CCCTCGTA | -0.0221
GCCCGATA | 0.423
CCGGACAA | 0.414
AAGTCCGC | 0.427
AATTACCC | 0.0864
CCACTGGG | -0.145
AGACCGAA | 0.281
CTTTCTTA | -0.125
TCTCCGCA | 0.299
AGGCGCAC | -0.0853
ACCAAGCG | 0.0447
AGTCCGCC | 0.292
CGAGCAAG | -0.182
AACGACCC | 0.00262
CGCCGGGA | 0.317
GTGCGGAA | 0.159
ATGACCGA | 0.378
CTATAGGC | -0.0955
AACCAAGT | -0.152
ACCCTCAG | -0.197

Sequence | PBM E-score
CAGCCGAG | 0.238
CATCGGCA | 0.266
AGCCCGGA | 0.39
ATGGTGTG | -0.303
CAGGCTAG | -0.279
GGCCGGCC | 0.367
ATGATTCC | 0.0894
CCGGGGCG | 0.322
CGGATCCC | 0.28
CCGGGGCC | 0.318
AAACTACG | 0.118
CGGGGGAA | 0.354
TGGAGCAA | -0.195
GGGCACCA | -0.0557
AATCCGGA | 0.433
CGCGGCCG | 0.27
GATATCGC | 0.304
GTCGGCGA | 0.218
CGGTCGTA | 0.383
AGGGTCAC | -0.193
CCGGACGC | 0.366
CTCTCGCA | -0.179
GCGGAGAC | 0.348
GAGTGTGA | -0.176
GCGACAGC | 0.0479
CAGTAGAA | -0.229

Sequence | PBM E-score
CCGGGAAA | 0.338
AGATCCGC | 0.263
CCTCCGTA | 0.246
ACTCGGAA | 0.344
AACCCGGC | 0.333
CCGATACC | 0.377
CCGGGGAA | 0.372
TGGATGAA | -0.183
AAGGCCGC | 0.135
ACCCGGAG | 0.423
CGGTGTTA | 0.465
GGGTTTAA | 0.387
CGAAATAA | 0.182
AAGTGCGA | 0.00701
CGTATCGC | 0.208
GTGGCCAC | 0.203
TCGGCCAA | 0.256
ACCGGGTC | 0.194
AGCGGAGC | 0.223
CCGCCGAG | 0.352
AATATCCC | 0.109
CTCTCCGC | 0.0772
ACCCGGAA | 0.346
CTATCGGC | 0.385
CTACCGGA | 0.412
ATCTATCG | 0.268

Sequence | PBM E-score
CGCGATAG | 0.2
TGGATAAA | -0.0137
ATCGGAAC | 0.318
GGTTCGGA | 0.373
AATAGATA | -0.00886
CCCGGTCA | 0.262
TTCGCGAA | 0.138
CTCCGTAC | 0.196
ATTCGGGA | 0.197
GCTCTGTA | -0.234
GAAGACTA | -0.0051
ATAACGGG | 0.228
CACTGACG | -0.147
ACCGAGCG | 0.384
CCCCGCTC | 0.0426
AGGAATTA | 0.17
ATCGGGTG | 0.37
TCTCCGAA | 0.429
TAACTTAA | 0.0501
